The values below come from PubChem BioAssay (Tox21).

Results filed as inconclusive are left out. The source made the active and inactive calls. Calls follow the shape of the dose curve; as a rule, active = well fitted inhibition curve with a large enough effect in the repeat runs; inconclusive = weak or mixed curves, or effect the other way; inactive = no such curve, though single readings can be large or run the other way.
% is scaled to controls: 0 for no effect and ±100 for the full control effect.

The target of the experiment is Androgen receptor (Homo sapiens) (UniProt P10275). Nature of the experiment: qHTS assay to identify small molecule antagonists of the androgen receptor (AR) signaling pathway using the MDA cell line (AID 743042; also: nearly all actives have a fitted effect of over 55% in size). The note with it: MDA-kb2 AR-luc, MMTV luciferase, R1881 antagonist, 16 h; series mostly up to 70.3 µM; activity change, negative = inhibition: at the top concentration. From the text: U.S. Tox21 Program National Center for Advancing Translational Sciences [NCATS] NIH Chemical Genomics Center [NCGC] U.S. Environmental Protection Agency [EPA] National Institutes of Environmental Health Sciences [NIEHS] National Toxicology Program [NTP] U.S. Food and Drug Administration [FDA] Tox21 Assay Overview: Androgen receptor (AR), a nuclear hormone receptor, plays a critical role in AR-dependent prostate cancer and other androgen related diseases. Endocrine disrupting chemicals (EDCs) and their interactions with steroid hormone receptors like AR may cause disruption of normal endocrine function as well as interfere with metabolic homeostasis, reproduction, developmental and behavioral functions. To identify the compounds that inhibit AR signaling, MDA-kb2 AR-luc cell line (from ATCC, deposited by Wilson et al.) was used to screen the Tox21 10K compound library. MDA-kb2 AR-luc cell line is human breast carcinoma cell line that was stably transfected with a luciferase reporter gene under control of the MMTV promoter containing response elements for both androgen receptor (AR) and glucocorticoid receptor (GR).
Sequence of Androgen receptor (Homo sapiens) (P10275 whole entry, looked up): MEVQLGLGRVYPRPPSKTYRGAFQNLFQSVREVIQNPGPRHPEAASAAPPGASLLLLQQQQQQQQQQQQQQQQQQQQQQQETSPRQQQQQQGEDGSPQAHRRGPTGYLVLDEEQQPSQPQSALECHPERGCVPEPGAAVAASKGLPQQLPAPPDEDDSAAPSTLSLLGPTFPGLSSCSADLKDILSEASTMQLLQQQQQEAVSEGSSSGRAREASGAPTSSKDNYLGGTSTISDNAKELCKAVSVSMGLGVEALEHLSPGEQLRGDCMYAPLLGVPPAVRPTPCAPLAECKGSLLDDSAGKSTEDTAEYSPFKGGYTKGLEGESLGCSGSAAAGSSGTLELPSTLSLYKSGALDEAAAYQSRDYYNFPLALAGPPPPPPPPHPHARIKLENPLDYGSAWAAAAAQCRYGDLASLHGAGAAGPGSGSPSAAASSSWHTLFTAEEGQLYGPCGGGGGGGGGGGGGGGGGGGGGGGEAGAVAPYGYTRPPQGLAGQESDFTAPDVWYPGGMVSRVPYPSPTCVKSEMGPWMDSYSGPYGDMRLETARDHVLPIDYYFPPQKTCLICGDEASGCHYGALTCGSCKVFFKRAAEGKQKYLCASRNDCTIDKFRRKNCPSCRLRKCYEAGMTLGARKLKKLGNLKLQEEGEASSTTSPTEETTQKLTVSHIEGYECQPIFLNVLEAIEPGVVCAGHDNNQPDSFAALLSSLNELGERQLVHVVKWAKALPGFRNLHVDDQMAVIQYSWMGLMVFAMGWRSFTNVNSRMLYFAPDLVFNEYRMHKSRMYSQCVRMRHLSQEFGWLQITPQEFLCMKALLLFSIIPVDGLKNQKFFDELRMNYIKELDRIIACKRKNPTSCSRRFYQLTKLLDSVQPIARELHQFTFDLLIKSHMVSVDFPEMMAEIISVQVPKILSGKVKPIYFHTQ
Tox21 Assay Protocol Summary: MDA-kb2 cells were dispensed at 3,000 cells/4 uL/well of culture medium into white wall/solid-bottom 1536-well plates using a Multidrop Combi (ThermoFisher Scientific, Waltham, MA) dispenser. After the assay plates were incubated at a 37C and 0% CO2 for 5 hr, 23 nL of compounds dissolved in DMSO, positive controls or DMSO only was transferred to the assay plate by a Pintool station (Kalypsys, San Diego, CA), followed by addition of 1 uL of agonist (R1881) in culture medium using a Bioraptr Flying Reagent Dispenser (FRD) workstation (Beckman Coulter, Indianapolis, IN, USA). The plates were incubated at a 37C and 0% CO2 for 16 h. After 15.5 h incubation, 1uL of CellTiter-Fluor reagent (Promega, Madison, WI) was added using a Bioraptr FRD to each plate for measuring cytotoxicity. The fluorescence intensity was quantified on a ViewLux plate reader (PerkinElmer, Shelton, CT) following 30 min incubation at 37C and 0% CO2. For measuring luciferase reporter gene activity, 4 uL of ONE-Glo reagent (Promega) was added to each plate using a Bioraptr FRD and luminescence was quantified on a ViewLux (PerkinElmer) plate reader after 30 min incubation at room temperature.
For `FC(F)(F)c1ccc(Cl)c(Cl)c1`, the compound was called inactive. Turning to `CCc1cccc(C)c1N`, the “activity change, negative = inhibition” value was 1.72% (inactive). Turning to `C[Si](O[Si](C)(C)C)O[Si](C)(C)C`, the compound was called inactive. Turning to `O=C(O)c1ccccc1C(c1ccc(O)cc1)c1ccc(O)cc1`, the “activity change, negative = inhibition” value was 8.21% (inactive). `Cc1ccc(N(C)C)cc1`: the compound was called inactive. Same read-out and setting: under `O=C(O)c1ccc2c(c1)C(=O)OC2=O` stands “inactive”. As for `CCCCCCCCCCCCOCCO`, the “activity change, negative = inhibition” value is -15.7% (inactive). Take `OCCOCCOCCO`: the compound was called inactive. For `C[C@H]1C[C@@H]2[C@H]([C@@H](O)C[C@@]3(C)[C@H]2CC[C@]3(O)C(=O)CO)[C@@]2(C)C=CC(=O)C=C12`, the compound was called inactive. The same measure, in the same setting: the result for `CC1CCC(C(C)C)C(O)C1` (stereo not drawn) reads “inactive”; that for `Nc1cc([N+](=O)[O-])ccc1O`, “inactive”; that for `CC(c1cc2ccccc2s1)N(O)C(N)=O` (stereo not drawn), “inactive”. On to `c1ccc2c(c1)ccc1ccccc12`, for which the result was inactive.
